The sample as a whole holds a higher share of the strongest signals than the screen did.
Legend:
Assay in all cases: glycan array binding signal (z-score within array); higher = stronger binding
Conditions in all cases: glycan notation: IUPAC condensed, linker removed
[1] = biological target: GalNAc(b1-3)Gal(a1-4)Gal(b1-4)GlcNAc
Outline: (§1)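 Glycan array data were curated from 3228 arrays in the Consortium for Functional Glycomics database and kept only where the protein sequence was available. Glycan names were converted to IUPAC-condensed notation, and columns mapping to the same glycan were averaged. The binding signal is a within-array Z-score, averaged across arrays of the same protein sequence at different concentrations or buffers and across linkers. Negative Z-scores can be read as non-binding.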

[2] = biological target: GalNAc(b1-3)Gal(a1-4)Gal(b1-4)GlcNAc(b1-3)Gal(b1-4)Glc
Outline: as §1

[3] = biological target: GalNAc6S(b1-4)GlcNAc
Outline: as §1

[4] = biological target: GlcNAc(a1-4)Gal(b1-4)GlcNAc
Outline: as §1

[5] = biological target: GlcNAc(b1-2)[GlcNAc(b1-4)]Man(a1-3)[GlcNAc(b1-4)][GlcNAc(b1-2)Man(a1-6)]Man(b1-4)GlcNAc(b1-4)GlcNAc
Outline: as §1

[6] = biological target: GlcNAc(b1-3)Gal(b1-4)GlcNAc(b1-3)Gal(b1-4)GlcNAc(b1-2)[GlcNAc(b1-3)Gal(b1-4)GlcNAc(b1-3)Gal(b1-4)GlcNAc(b1-6)]Man(a1-6)[GlcNAc(b1-3)Gal(b1-4)GlcNAc(b1-3)Gal(b1-4)GlcNAc(b1-2)Man(a1-3)]Man(b1-4)GlcNAc(b1-4)[Fuc(a1-6)]GlcNAc
Outline: as §1

[7] = biological target: GlcNAc(b1-3)Gal(b1-4)GlcNAc(b1-3)Gal(b1-4)GlcNAc(b1-3)Gal(b1-4)GlcNAc(b1-2)Man(a1-3)[GlcNAc(b1-3)Gal(b1-4)GlcNAc(b1-3)Gal(b1-4)GlcNAc(b1-3)Gal(b1-4)GlcNAc(b1-2)Man(a1-6)]Man(b1-4)GlcNAc(b1-4)[Fuc(a1-6)]GlcNAc
Outline: as §1

[8] = biological target: GlcNAc(b1-3)Gal(b1-4)GlcNAc(b1-3)Gal(b1-4)GlcNAc(b1-3)Gal(b1-4)GlcNAc(b1-3)Gal(b1-4)GlcNAc(b1-2)Man(a1-3)[GlcNAc(b1-3)Gal(b1-4)GlcNAc(b1-3)Gal(b1-4)GlcNAc(b1-3)Gal(b1-4)GlcNAc(b1-3)Gal(b1-4)GlcNAc(b1-2)Man(a1-6)]Man(b1-4)GlcNAc(b1-4)[Fuc(a1-6)]GlcNAc
Outline: as §1

[9] = biological target: GlcNAc(b1-3)Gal(b1-4)GlcNAc(b1-6)[Gal(b1-3)]GalNAc
Outline: as §1

[10] = biological target: GlcNAc(b1-3)GalNAc
Outline: as §1

[11] = biological target: GlcNAc(b1-6)GalNAc
Outline: as §1

[12] = biological target: Kdn(a2-3)Gal(b1-4)GlcNAc
Outline: as §1

[13] = biological target: Man(a1-2)Man(a1-3)[Man(a1-2)Man(a1-6)]Man
Outline: as §1

[14] = biological target: Neu5Ac(a2-3)Gal(b1-3)GalNAc(b1-4)[Neu5Ac(a2-8)Neu5Ac(a2-3)]Gal(b1-4)Glc
Outline: as §1

[15] = biological target: Neu5Ac(a2-3)Gal(b1-3)GlcNAc(b1-6)GalNAc
Outline: as §1

[16] = biological target: Neu5Ac(a2-3)Gal(b1-4)GlcNAc(b1-3)Gal(b1-4)GlcNAc(b1-2)Man(a1-3)[Neu5Ac(a2-3)Gal(b1-4)GlcNAc(b1-3)Gal(b1-4)GlcNAc(b1-2)Man(a1-6)]Man(b1-4)GlcNAc(b1-4)GlcNAc
Outline: as §1

[17] = biological target: Neu5Ac(a2-3)Gal(b1-4)GlcNAc(b1-3)Gal(b1-4)GlcNAc(b1-6)[Gal(b1-3)]GalNAc
Outline: as §1

[18] = biological target: Neu5Ac(a2-3)Gal(b1-4)GlcNAc(b1-6)GalNAc
Outline: as §1

[19] = biological target: Neu5Ac(a2-3)Gal(b1-4)GlcNAc(b1-6)[Gal(b1-3)]GalNAc
Outline: as §1

[20] = biological target: Neu5Ac(a2-3)Gal(b1-4)[Fuc(a1-3)]GlcNAc6S
Outline: as §1

[21] = biological target: Neu5Ac(a2-3)GalNAc
Outline: as §1

[22] = biological target: Neu5Ac(a2-6)Gal(b1-4)GlcNAc(b1-2)Man
Outline: as §1

[23] = biological target: Neu5Ac(a2-6)Gal(b1-4)GlcNAc(b1-2)Man(a1-3)[GlcNAc(b1-2)Man(a1-6)]Man(b1-4)GlcNAc(b1-4)GlcNAc
Outline: as §1

[24] = biological target: Neu5Ac(a2-6)Gal(b1-4)GlcNAc(b1-2)Man(a1-6)[GlcNAc(b1-2)Man(a1-3)]Man(b1-4)GlcNAc(b1-4)GlcNAc
Outline: as §1

[25] = biological target: Neu5Ac(a2-8)Neu5Ac(a2-3)[Gal(b1-3)GalNAc(b1-4)]Gal(b1-4)Glc
Outline: as §1

[26] = biological target: Neu5Gc(a2-3)Gal(b1-3)GlcNAc
Outline: as §1

[27] = biological target: Neu5Gc(a2-8)Neu5Gc(a2-3)Gal(b1-4)GlcNAc
Outline: as §1

[28] = biological target: Neu5Gc(a2-8)Neu5Gc(a2-6)Gal(b1-4)GlcNAc
Outline: as §1

B1: DC-ASGPR L+GEE (Homo sapiens) (protein)
chain: MTRTYENFQYLENKVKVQGFKNGPLPLQSLLQRLRSGPCHLLLSLGLGLLLLVIICVVGFQNSKFQRDLVTLRTDFSNFTSNTVAEIQALTSQGSSLEETIASLKAEVEGFKQERQAGVSELQEHTTQKAHLGHCPHCPSVCVPVHSEMLLRVQQLVQDLKKLTCQVATLNNNGEEASTEGTCCPVNWVEHQDSCYWFSHSGMSWAEAEKYCQLKNAHLVVINSREEQNFVQKYLGSAYTWMGLSDPEGAWKWVDGTDYATGFQNWKPGQPDDWQGHGLGGGEDCAHFHPDGRWNDDVCQRPYHWVCEAGLGQTSQESH
Q: How did the “glycan array binding signal (z-score)” value [1] turn out when B1 was run?
A: 4.33

Q: What about the “glycan array binding signal (z-score)” value [2] of the same binder?
A: 4.06

Q: What about the “glycan array binding signal (z-score)” value [3] of the same binder?
A: 1.11

Q: What about the “glycan array binding signal (z-score)” value [4] of the same binder?
A: -0.367

Q: What about the “glycan array binding signal (z-score)” value [5] of the same binder?
A: -0.37

Q: What about the “glycan array binding signal (z-score)” value [6] of the same binder?
A: 0.194

Q: And the “glycan array binding signal (z-score)” value [7]?
A: -0.283

Q: And the “glycan array binding signal (z-score)” value [8]?
A: 0.512

Q: And the “glycan array binding signal (z-score)” value [9]?
A: -0.411

Q: And the “glycan array binding signal (z-score)” value [10]?
A: -0.439

Q: And the “glycan array binding signal (z-score)” value [11]?
A: 3.71

Q: What about the “glycan array binding signal (z-score)” value [12] of the same binder?
A: -0.074

Q: And the “glycan array binding signal (z-score)” value [13]?
A: -0.348

Q: What about the “glycan array binding signal (z-score)” value [14] of the same binder?
A: -0.319

Q: And the “glycan array binding signal (z-score)” value [15]?
A: 6.64

Q: And the “glycan array binding signal (z-score)” value [16]?
A: -0.164

Q: And the “glycan array binding signal (z-score)” value [17]?
A: -0.553

Q: And the “glycan array binding signal (z-score)” value [18]?
A: 3

Q: And the “glycan array binding signal (z-score)” value [19]?
A: -0.019

Q: What about the “glycan array binding signal (z-score)” value [20] of the same binder?
A: -0.418

Q: And the “glycan array binding signal (z-score)” value [21]?
A: -0.223

Q: What about the “glycan array binding signal (z-score)” value [22] of the same binder?
A: 0.432

Q: What about the “glycan array binding signal (z-score)” value [23] of the same binder?
A: -0.362

Q: And the “glycan array binding signal (z-score)” value [24]?
A: -0.328

Q: And the “glycan array binding signal (z-score)” value [25]?
A: 0.544

Q: And the “glycan array binding signal (z-score)” value [26]?
A: -0.017

Q: And the “glycan array binding signal (z-score)” value [27]?
A: -0.146

Q: And the “glycan array binding signal (z-score)” value [28]?
A: -0.204

From the supplement of paper PMC8728848
